Experimental findings from PubChem BioAssay (NCATS) are described below.

Inconclusive results are not listed. Active and inactive are the calls of the source. Calls follow the shape of the dose curve; as a rule, active = well fitted inhibition curve with a large enough effect; inconclusive = small, poorly fitted or top-dose-only effect; inactive = flat fitted curve, though single readings scatter.
Potency is read from the fitted curve at half-maximal effect.

For the assay, the system named is HB3. The assay is described as follows: qHTS profiling for inhibitors of Plasmodium falciparum proliferation (AID 504749). Also: nearly all actives have a fitted effect of over 60% in size.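 As to activity, negative = inhibition: 0% = DMSO vehicle and full inhibition = artemisinin control.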 To be noted: P. falciparum in erythrocytes, SYBR Green DNA, 72 h; series mostly up to 28.7 µM; activity, negative = inhibition: at the top concentration. A digest of the protocol:
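SYBR Green fluorescence of parasite DNA, read after lysis and overnight dark incubation, measured growth over 72 h in erythrocyte culture at 0.3% parasitemia and 2.5% hematocrit. Data normalised to DMSO and 0.29 uM artemisinin, with plate-drift correction.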
Background: qHTS replaces the single test concentration by a dilution series.
For `COc1ccccc1N1CCN(CCCC(=O)c2ccc(F)cc2)CC1`, the “activity, negative = inhibition” value is 1.03% (inactive).
As to `Cn1cc(NC(=O)c2cc(NC(=O)c3cc(NC=O)cn3C)cn2C)cc1C(=O)NCCC(=N)N`, the Potency is 10 µM (active).
Consider `CCCCCc1ccc(C)cc1O`, for which the “activity, negative = inhibition” value is 4.39% (inactive).
In the case of `CCCCCCCCCCCCCCCCOCCOCCOCCOCCOCCOCCOCCOCCOCCOCCOCCOCCOCCOCCOCCOCCOCCOCCOCCOCCO`, the Potency is 7.08 µM (active).
For `C=CCN1CCCC1CNC(=O)c1cc(S(N)(=O)=O)cc(OC)c1OC` (stereo not given), the “activity, negative = inhibition” value was -4.02% (inactive).
For the molecule `CN(C)CCOc1ccc(/C(=C(/CCCl)c2ccccc2)c2ccccc2)cc1`, the “activity, negative = inhibition” value is -0.904% (inactive).
On to `Cc1ccc(S(=O)(=O)O)cc1C`, for which the “activity, negative = inhibition” value is 3.93% (inactive).
Regarding `NCC[C@H](O)C(=O)N[C@@H]1C[C@H](N)[C@@H](O[C@H]2O[C@H](CN)[C@@H](O)[C@H](O)[C@H]2O)[C@H](O)[C@H]1O[C@H]1O[C@H](CO)[C@@H](O)[C@H](N)[C@H]1O`, the “activity, negative = inhibition” value is 6.61% (inactive).
Still for that read-out and setting: as for `CN(C)c1ccc(C(=C2C=CC(=[N+](C)C)C=C2)c2c(O)c(S(=O)(=O)[O-])cc3cc(S(=O)(=O)O)ccc23)cc1`, the figure is -9.58% (inactive).
In the case of `COC(=O)CCC[N+](C)(C)C`, the “activity, negative = inhibition” value was 1.17% (inactive).
Consider `C#C[C@]1(O)CC[C@@H]2[C@H]3CCC4=CC(=O)CC[C@H]4[C@H]3C(=C)C[C@@]21CC`, for which the “activity, negative = inhibition” value is -28.9% (inactive).
As to `CC(C)C1=CC2=CC[C@@H]3[C@](C)(CCC[C@@]3(C)C(=O)O)[C@H]2CC1`, the “activity, negative = inhibition” value was -7.43% (inactive).
For `Cn1c(=O)c2c(ncn2CCOC(=O)C(C)(C)Oc2ccc(Cl)cc2)n(C)c1=O`, the “activity, negative = inhibition” value was 4.18% (inactive).
As for `CC(C)NCC(O)COc1ccccc1-n1cccc1` (stereo not given), the “activity, negative = inhibition” value was 7.69% (inactive).
With `O=C(CCCN1CCN2CCCC2C1)c1ccc(F)cc1` (stereo not given), the “activity, negative = inhibition” value was 7.45% (inactive).
As to `Cc1ncc(C[n+]2csc(CCO)c2C)c(N)n1`, the “activity, negative = inhibition” value was 6.76% [at 12.8 µM] (inactive).
Take `COc1ccc2nc(NC(=O)Nc3ccccc3)sc2c1`: the “activity, negative = inhibition” value was -26.9% (inactive).
For `Cc1cc(C(=O)NCCc2ccc(S(=O)(=O)NC(=O)NN3CCCCCC3)cc2)no1`, the “activity, negative = inhibition” value was 1.65% (inactive).
As for `N=C(N)c1ccc(/C=C/c2ccc(C(=N)N)cc2O)cc1`, the Potency is 11.2 µM (active).
With `CC(=O)[O][Al][O]C(C)=O`, the “activity, negative = inhibition” value is 1.72% (inactive).
Turning to `CC1CC(OC(=O)C(O)c2ccccc2)CC(C)(C)C1` (stereo not given), the “activity, negative = inhibition” value is 12.1% (inactive).
In the case of `C=CC[C@@H]1/C=C(\C)C[C@H](C)C[C@H](OC)[C@H]2O[C@@](O)(C(=O)C(=O)N3CCCC[C@H]3C(=O)O[C@H](/C(C)=C/[C@@H]3CC[C@@H](O)[C@H](OC)C3)[C@H](C)[C@@H](O)CC1=O)[C@H](C)C[C@@H]2OC`, the Potency was 1 µM (active).
As for `OCCOCCOCCO`, the “activity, negative = inhibition” value was -0.45% (inactive).
Consider `O=C(OCc1ccccc1)c1ccc(O)cc1`, for which the “activity, negative = inhibition” value was -2.03% (inactive).
Still for that read-out and setting: as for `CC(/C=C/C=C(\C)C(=O)O[C@@H]1O[C@H](CO[C@@H]2O[C@H](CO)[C@@H](O)[C@H](O)[C@H]2O)[C@@H](O)[C@H](O)[C@H]1O)=C\C=C\C=C(C)\C=C\C=C(/C)C(=O)O[C@@H]1O[C@H](CO[C@@H]2O[C@H](CO)[C@@H](O)[C@H](O)[C@H]2O)[C@@H](O)[C@H](O)[C@H]1O`, the figure is 2.36% (inactive).
On to `COC(=O)[C@@H](N)CS`, for which the “activity, negative = inhibition” value is 9.09% (inactive).
Same read-out and setting: as for `CN(C)CCCSc1ccccc1NC(=O)/C=C/c1ccccc1`, the figure is -0.233% (inactive); as for `O=P(O)(O)OP(=O)(O)O`, -19.4% (inactive).
As to `CCSc1ccc2c(c1)N(CCCN1CCN(C)CC1)c1ccccc1S2`, the “activity, negative = inhibition” value is -8.25% [at 12.8 µM] (inactive).
Still for that read-out and setting: then `CCCCCCCCCCCCCCCCCC(=O)OC[C@@H](O)[C@H]1OC[C@H](O)[C@H]1O`, with 4.05% (inactive).
